These results are taken from PubChem BioAssay.

The nature of test [1]: antimalarial activity against Dd2 strain (AID 2302;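 active means growth inhibition above 50% at the single 2 µM test dose, taken to imply half-maximal potency below 2 µM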;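 further: 0% = DMSO untreated growth and 100% = chloroquine plus artemisinin killed control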). The following applies: P. falciparum Dd2 in RBCs, LDH growth readout, 72 h; at 2 µM; hits give high values.
Test [2] is described as follows: human hepatoma cell viability loss – ATP luminescence, cytotoxicity control for P. falciparum antimalarial project, primary screen (AID 2303;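 active means inhibition above 50%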;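 further: 0% = DMSO wells and 100% = digitonin-killed cells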). The following applies: HepG2 viability, 24-48 h, at 10 µM, hits give high values.
In test [3] the target is L-lactate dehydrogenase (Plasmodium falciparum (isolate CDC / Honduras)) (UniProt Q27743). The test can be described thus: PfLDH activity inhibition – cell lysate, 3D7 strain, counter-screen for P. falciparum growth inhibition project (AID 2304).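 Further: 0% = vehicle and 100% = reference inhibitor.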 The following applies: P. falciparum 3D7 crude extract, LDH APAD/NBT absorbance; at 2 µM; hits give high values. (In general: The purpose of a counterscreen is to sort out artefacts and off-target activity.)

Test [4] is described as follows: inhibition of 3D7 malaria parasite growth – strain 3D7 (AID 2306).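 Further: 0% = DMSO wells and 100% = chloroquine plus artemisinin control wells.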 The following applies: P. falciparum 3D7 erythrocytic growth, LDH absorbance, 72 h; at 2 µM; hits give high values.
Test [5] concerns the target Calcium-dependent protein kinase 1 (Plasmodium falciparum (isolate 3D7)) (UniProt P62344). Briefly: PfCDPK1 kinase inhibitors, biochemical, TCAMS library (AID 1159585; cut-off not given, nearly all actives have IC50 up to about 0.98 µM;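 further: inhibitors leave more ATP so luminescence rises with inhibition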). The following applies: recombinant PfCDPK1, Kinase-Glo ATP depletion luminescence. In general terms: In Kinase-Glo more light means more ATP remaining.
Test [6] has as its target Plasmodium falciparum protein kinase 6 (PK6, PF3D7_1337100) (UniProt Q8IDW1). Briefly: PfPK6 kinase inhibitors, biochemical, TCAMS library (AID 1159586). Particulars: recombinant PfPK6, Kinase-Glo ATP depletion luminescence.
For test [7], the target named is Protein kinase 7 (PK7), Plasmodium falciparum 3D7 (PF3D7_0213400) (UniProt Q7YTF7). The test can be described thus: inhibition of Plasmodium PK7 catalytic activity – biochemical, TCAMS antimalarial set, Kinase-Glo luminescence (AID 1159587). Particulars: recombinant PfPK7, Kinase-Glo ATP depletion luminescence.
For test [8], the target named is Calcium-dependent protein kinase 4 (Plasmodium falciparum (isolate 3D7)) (UniProt Q8IBS5). The test can be described thus: PfCDPK4 kinase inhibitors, biochemical, TCAMS library (AID 1159588; cut-off not given, nearly all actives have IC50 up to about 0.91 µM). Particulars: recombinant PfCDPK4, Kinase-Glo ATP depletion luminescence.

Each structure is given as a SMILES string. Values without a mark were called inactive. For part of these data: Potency and affinity values are given separately. Active and inactive are the calls of the source. Unless noted, how the calls were made is not given here.

Sequence of L-lactate dehydrogenase (Plasmodium falciparum (isolate CDC / Honduras)) (Q27743 whole entry, looked up): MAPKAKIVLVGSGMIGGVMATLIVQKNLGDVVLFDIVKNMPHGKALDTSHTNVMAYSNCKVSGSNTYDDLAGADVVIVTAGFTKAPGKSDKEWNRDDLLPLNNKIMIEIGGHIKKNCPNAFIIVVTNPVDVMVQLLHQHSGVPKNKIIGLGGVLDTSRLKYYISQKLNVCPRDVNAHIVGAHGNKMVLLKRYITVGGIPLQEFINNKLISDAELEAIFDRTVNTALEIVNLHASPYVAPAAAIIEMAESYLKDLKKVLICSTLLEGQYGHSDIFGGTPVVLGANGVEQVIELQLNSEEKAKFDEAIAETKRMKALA
Sequence of Protein kinase 7 (PK7), Plasmodium falciparum 3D7 (PF3D7_0213400) (Q7YTF7 1-343): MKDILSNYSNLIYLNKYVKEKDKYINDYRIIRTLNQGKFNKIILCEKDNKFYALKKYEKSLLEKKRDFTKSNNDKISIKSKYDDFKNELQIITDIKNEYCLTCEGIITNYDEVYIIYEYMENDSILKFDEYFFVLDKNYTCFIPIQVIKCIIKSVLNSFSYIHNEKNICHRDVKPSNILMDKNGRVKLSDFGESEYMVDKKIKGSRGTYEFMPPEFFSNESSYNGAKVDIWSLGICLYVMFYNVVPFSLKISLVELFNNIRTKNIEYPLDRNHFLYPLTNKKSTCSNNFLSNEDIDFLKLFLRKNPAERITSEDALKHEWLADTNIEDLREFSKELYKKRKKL
Sequence of Calcium-dependent protein kinase 1 (Plasmodium falciparum (isolate 3D7)) (P62344 whole entry, looked up): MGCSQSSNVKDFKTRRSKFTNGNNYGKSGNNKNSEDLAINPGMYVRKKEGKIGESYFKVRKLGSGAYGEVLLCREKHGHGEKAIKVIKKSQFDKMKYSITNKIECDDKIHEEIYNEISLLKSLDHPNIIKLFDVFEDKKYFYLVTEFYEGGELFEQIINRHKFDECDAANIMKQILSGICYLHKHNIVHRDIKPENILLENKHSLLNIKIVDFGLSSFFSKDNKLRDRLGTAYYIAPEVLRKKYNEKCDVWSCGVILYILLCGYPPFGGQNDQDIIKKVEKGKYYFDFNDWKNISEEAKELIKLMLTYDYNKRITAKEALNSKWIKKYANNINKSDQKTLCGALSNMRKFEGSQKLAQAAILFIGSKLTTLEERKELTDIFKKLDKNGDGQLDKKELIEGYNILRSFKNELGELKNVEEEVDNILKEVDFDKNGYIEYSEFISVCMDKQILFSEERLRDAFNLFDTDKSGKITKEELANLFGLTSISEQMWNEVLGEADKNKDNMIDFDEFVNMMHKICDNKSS
Sequence of Plasmodium falciparum protein kinase 6 (PK6, PF3D7_1337100) (Q8IDW1 1-305): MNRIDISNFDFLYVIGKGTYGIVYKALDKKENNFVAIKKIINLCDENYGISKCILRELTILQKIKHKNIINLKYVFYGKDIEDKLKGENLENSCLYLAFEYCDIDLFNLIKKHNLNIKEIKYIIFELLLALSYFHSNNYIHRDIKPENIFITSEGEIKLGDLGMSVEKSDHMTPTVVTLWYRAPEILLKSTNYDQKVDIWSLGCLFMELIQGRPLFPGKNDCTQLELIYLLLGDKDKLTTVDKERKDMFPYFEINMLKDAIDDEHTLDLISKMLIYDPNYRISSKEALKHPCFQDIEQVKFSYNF
Sequence of Calcium-dependent protein kinase 4 (Plasmodium falciparum (isolate 3D7)) (Q8IBS5 whole entry, looked up): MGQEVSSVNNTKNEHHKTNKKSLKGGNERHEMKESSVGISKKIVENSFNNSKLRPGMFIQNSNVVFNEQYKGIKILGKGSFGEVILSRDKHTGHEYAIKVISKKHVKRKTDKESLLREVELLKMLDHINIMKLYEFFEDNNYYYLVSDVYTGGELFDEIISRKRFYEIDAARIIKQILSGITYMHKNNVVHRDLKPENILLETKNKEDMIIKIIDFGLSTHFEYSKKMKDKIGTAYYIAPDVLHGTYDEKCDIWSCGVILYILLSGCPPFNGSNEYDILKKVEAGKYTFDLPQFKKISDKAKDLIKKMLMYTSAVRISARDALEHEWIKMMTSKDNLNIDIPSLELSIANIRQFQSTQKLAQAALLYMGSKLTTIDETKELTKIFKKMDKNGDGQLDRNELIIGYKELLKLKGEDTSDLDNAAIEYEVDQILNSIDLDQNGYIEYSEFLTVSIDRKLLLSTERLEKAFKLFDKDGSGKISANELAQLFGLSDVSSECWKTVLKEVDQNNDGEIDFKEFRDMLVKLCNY

Broadly, the inhibition is the drop in the measured response relative to a control, in per cent. For the compound `CCN(CC)CCN(Cc1ccc(-c2ccc(C(F)(F)F)cc2)cc1)C(=O)Cn1c(CCc2cc(F)c(F)cc2F)nc(=O)c2ccccc21`, the values for the growth inhibition in test [1] and in test [4] were 50% (active) and 99% (active), respectively. In addition, the inhibition was 39% in test [2] and -4% in test [3]. Also, the outcome in test [5], in test [6], in test [7] and in test [8] was inactive.

`O=C(Nc1cc(Cl)ccc1O)c1cnn2c(C(F)(F)F)cc(-c3cccs3)nc12`: the growth inhibition was 74% (active) in test [1] and 100% (active) in test [4]. The inhibition in test [2] was 8%; in test [3], 1%. Besides, the result in test [5], in test [6], in test [7] and in test [8] was inactive.

For the compound `COc1ccc(N2CCN(CCCCNC(=O)c3ccc(NC(=O)c4ccc(Cl)c(Cl)c4)cc3)CC2)c(OC)c1`, the growth inhibition in test [1] was 98% (active); in test [4], 101% (active). In addition, the inhibition in test [2] was 23%; in test [3], 4%. The result in test [5], in test [6], in test [7] and in test [8] was inactive.

Regarding `COc1nc(-n2ccc(=N)cc2)nc2ccccc12`, the growth inhibition in test [1] is 45%; in test [4] it was 90% (active). The inhibition in test [2] is 15%; in test [3] it was 1%. Moreover, the result in test [5], in test [6], in test [7] and in test [8] was inactive.

For `Cc1cc(NN=Cc2ccc(F)cc2)c2ccc(F)cc2n1`, the figures for the growth inhibition in test [1] and in test [4] were 30% and 99% (active), respectively. In addition, the figures for the inhibition in test [2] and in test [3] were -7% and 0%, respectively. Moreover, the outcome in test [5], in test [6], in test [7] and in test [8] was inactive.

In the case of `COc1cc(-c2nc(-c3ccccc3)c(-c3ccc(C(=O)c4ccc(F)cc4)cc3)[nH]2)cc(OC)c1O`, the values for the growth inhibition in test [1] and in test [4] were 100% (active) and 101% (active), respectively. The inhibition in test [2] is 0%; in test [3], -3%. The outcome in test [5], in test [6], in test [7] and in test [8] was inactive.

Turning to `C=CCC(C(=O)Nc1ccnc2ccc(OC)cc12)C1CCN(CCCCCCC)CC1` (stereo not drawn), the growth inhibition was 84% (active) in test [1] and 86% (active) in test [4]. In addition, the inhibition is 20% in test [2] and -7% in test [3]. Moreover, the outcome in test [5], in test [6], in test [7] and in test [8] was inactive.

As for `Fc1ccc2nc(-c3ccc(-c4ccc(CNCCc5ccncc5)cc4)cc3)[nH]c2c1`, the results for the growth inhibition in test [1] and in test [4] were 97% (active) and 100% (active), respectively. Besides, the inhibition in test [2] is 23%; in test [3] it was 0%. For the same compound, the result in test [5], in test [6], in test [7] and in test [8] was inactive.

As to `COc1ccc2nccc(NN=Cc3ccncc3)c2c1`, the growth inhibition in test [1] was 95% (active); in test [4] it was 99% (active). Further, the inhibition was 4% in test [2] and -3% in test [3]. Moreover, the outcome in test [5], in test [6], in test [7] and in test [8] was inactive.

As for `O=S(=O)(NCCCN1CCOCC1)c1ccc2nccc(Nc3ccc(Oc4ccccc4)cc3)c2c1`, the growth inhibition in test [1] was 92% (active); in test [4], 95% (active). The inhibition is 1% in test [2] and -2% in test [3]. Also, the outcome in test [5], in test [6], in test [7] and in test [8] was inactive.

`N#Cc1ccc(CN2CCCN(Cc3cccc(NC(=O)c4cc5ccccc5s4)c3)CC2)cc1`: the growth inhibition in test [1] is 36%; in test [4] it was 97% (active). Besides, the inhibition in test [2] was 31%; in test [3] it was 0%. Besides, the outcome in test [5], in test [6], in test [7] and in test [8] was inactive.

Regarding `CNC(=O)c1cncc(/C=C/c2ccccc2S(N)(=O)=O)c1`, the growth inhibition is 77% (active) in test [1] and 100% (active) in test [4]. In addition, the figures for the inhibition in test [2] and in test [3] were 17% and -1%, respectively. The result in test [5], in test [6], in test [7] and in test [8] was inactive.

Turning to `c1ccc(CNCc2cccc(-c3csc(-c4nc5ccccc5[nH]4)c3)c2)cc1`, the growth inhibition in test [1] is 54% (active); in test [4] it was 102% (active). Further, the inhibition in test [2] is 24%; in test [3] it was -3%. Further, the result in test [5], in test [6], in test [7] and in test [8] was inactive.

On to `CCCc1nc2c(N3CC(NC(=O)/C=C/c4ccccc4)C3)cccc2n1C1CC1`, for which the growth inhibition in test [1] was 68% (active); in test [4], 83% (active). Besides, the results for the inhibition in test [2] and in test [3] were 1% and 0%, respectively. The outcome in test [5], in test [6], in test [7] and in test [8] was inactive.

For `CCC(NC[C@@H](O)[C@H](Cc1ccccc1)NC(=O)c1cc(C2CCCC2)cc(N2CCCC2=O)c1)c1cccc(Cl)c1` (stereo partly drawn), the growth inhibition was 97% (active) in test [1] and 100% (active) in test [4]. Besides, the inhibition in test [2] was 7%; in test [3], -8%. For the same compound, the outcome in test [5], in test [6], in test [7] and in test [8] was inactive.

As for `Clc1ccc(CNc2ccnc(NCc3ccc4c(c3)OCCCO4)n2)c(Cl)c1`, the growth inhibition in test [1] was 20%; in test [4], 94% (active). Also, the inhibition was 50% (active) in test [2] and -2% in test [3]. The outcome in test [5], in test [6], in test [7] and in test [8] was inactive.

With `CCN(CC)CC(O)CNc1c2ccc([N+](=O)[O-])cc2nc2cc(OC)c(OC)cc12` (stereo not drawn), the growth inhibition in test [1] and in test [4] was 100% (active) each time. In addition, the inhibition in test [2] was 78% (active); in test [3], -4%. Besides, the outcome in test [5], in test [6], in test [7] and in test [8] was inactive.

In the case of `Cc1c(C)n(C2CCCC2)c2ncnc(OC3CCN(CC(=O)NCC4CC4)CC3)c12`, the growth inhibition in test [1] and in test [4] was 89% (active) throughout. Moreover, the inhibition in test [2] was 20%; in test [3] it was 1%. Besides, the outcome in test [5], in test [6], in test [7] and in test [8] was inactive.

In the case of `CC(O)C1CCCCN1C(=O)c1cccc(-c2ccc(-c3nc4ccccc4[nH]3)s2)c1` (stereo not drawn), the figures for the growth inhibition in test [1] and in test [4] were 23% and 100% (active), respectively. Further, the inhibition in test [2] is 24%; in test [3], -1%. Moreover, the result in test [5], in test [6], in test [7] and in test [8] was inactive.

Take `FC(F)(F)c1ccc2nc(-c3ccc(-c4cccc(CNCc5ccccc5)c4)cc3)[nH]c2c1`: the figures for the growth inhibition in test [1] and in test [4] were 43% and 100% (active), respectively. In addition, the figures for the inhibition in test [2] and in test [3] were -2% and -5%, respectively. Also, the outcome in test [5], in test [6], in test [7] and in test [8] was inactive.

As to `O=C(/C=C/c1ccc(Cl)c(Cl)c1)NCCCCCN1CCCN(C(=O)Nc2cc(Cl)cc(Cl)c2)CC1`, the growth inhibition in test [1] is 4%; in test [4] it was 96% (active). The inhibition in test [2] was 53% (active); in test [3] it was 6%. The result in test [5], in test [6], in test [7] and in test [8] was inactive.
